Experimental data taken from PubChem BioAssay (NCATS).
“And” between values parts separate entries of the source, which are not always exact repeats. Equal values may be shown once. Records with an inconclusive call do not appear. Values without a mark were called inactive. The source made the active and inactive calls. Calls come from the whole dose curve; as a rule, active = well fitted inhibition curve with a large enough effect; inconclusive = small, poorly fitted or top-dose-only effect; inactive = flat fitted curve, though single readings scatter.

test system: KB-3-1; experiment: Cytotoxic Profiling of Annotated Libraries Using Quantitative High-Throughput Screening (AID 1296008); conditions: Five cell lines viability, CellTiter-Glo ATP luminescence, 48-72 h; max response: hits give low values; note: nearly all actives have a fitted effect of over 60% in size
Text: Cell-based phenotypic screening is a commonly used approach to discover biological pathways, novel drug targets, chemical probes and high-quality hit-to-lead molecules. Many hits identified from high-throughput screening campaign are ruled out through a series of follow-up potency, selectivity/specificity, and cytotoxicity assays. Prioritization of molecules with little or no cytotoxicity for a more in-depth downstream evaluation influence the future direction of projects, so cytotoxicity profiling of the screening libraries at early stage is essential for increasing the likelihood of candidate success. […] For the annotated library, we also examined the primary targets and mechanistic pathways regularly associated with cell death. To our knowledge, this is the first study to use high-throughput screening to profile large libraries for cytotoxicity assessment in both normal and cancer cell lines. In summary, the results generated here constitutes a valuable resource for the scientific community and provides insight on identifying cytotoxic compounds with particular mechanisms of action, and prioritizing compounds with suitable cytotoxicity profile for further evaluation.
A pintool (Kalypsys) was used to transfer 23 nL of compound solution to the 1536-well assay plates. After 48 or 72 hr incubation at 37 degree Celsius, 5% CO2 and 95% humidity, 2.5 uL of CellTiter-Glo (Promega) was dispensed into each well using a dispenser (Aspect Automation, St. Paul, MN) with solenoid valves (Lee Valves, Westbrook CT). Plates were left at room temperature for 10 min before imaging the ATP-coupled luminescence using a ViewLux microplate imager (PerkinElmer, Waltham, MA).
% is set by controls: 0 for no effect and ±100 for the full control effect; potency is the fitted concentration of half-maximal effect.

Structure (SMILES)	max response	outcome	Potency
Oc1ccc(CCNCCCCCCNCCc2ccccc2)cc1O	-20.6%	–	–
CC(=O)OCC(=O)Nc1cc(C#N)cc(NC(=O)COC(C)=O)c1Cl	–	inactive	–
COC(=O)C1=C(C)NC(COC(N)=O)=C(C(=O)OC(C)C)C1c1cccc(Cl)c1Cl (stereo not given)	2.72%	–	–
O=C(NN1CCCC1)NS(=O)(=O)c1ccc(Cl)cc1	5.98%	–	–
CCC(=O)O[C@H]1[C@H](O[C@@H]2[C@@H](C)[C@H](O[C@H]3C[C@@](C)(OC)[C@@H](O)[C@H](C)O3)[C@@H](C)C(=O)O[C@H](CC)[C@@](C)(O)[C@H](O)[C@@H](C)C(=O)[C@H](C)C[C@@]2(C)O)O[C@H](C)C[C@@H]1N(C)C	2.69%	–	–
CC1c2ccccc2CN1NC(=O)c1ccc(Cl)c(S(N)(=O)=O)c1 (stereo not given)	8.25%	–	–
Nc1c(NC/C=C\COc2cc(CN3CCCCC3)ccn2)c(=O)c1=O	–	–	23.1 µM (active)
CCOC(=O)c1ccc(OCCN2C[C@H](O)[C@@H](O)[C@H](O)[C@H]2CO)cc1	–	inactive	–
CN(C)C(=O)CNC(=O)Cc1ccccc1	–	inactive	–
O=C(CO)[C@@H](O)[C@H](O)[C@@H](O)CO	-7.71%	–	–
N#C/C(=C1/SC[C@@H](c2ccc(Cl)cc2Cl)S1)n1ccnc1	-3.46% and -14.6% and -17.3%	–	–
COc1cccc2c1[C@@H]1CN(CCCCn3c(=O)[nH]c4c(sc5ncc(-c6ccccc6)nc54)c3=O)C[C@@H]1CO2	2.96%	–	–
O=C(O)[C@@H](O)[C@H](O)[C@H](O)[C@@H](O)C(=O)O	-10.9%	–	–
C1N2CN3CN1CN(C2)C3	-1.26%	–	–
CCOC(=O)c1ccc(NC(=O)CN2CCCCC2)cc1	–	inactive	–
CN1CC[C@H](c2c(O)cc(O)c3c(=O)cc(-c4ccccc4Cl)oc23)[C@H](O)C1	–	–	1.03 µM (active)
COc1ccccc1OCC1CNC(=O)O1 (stereo not given)	-0.906%	–	–
COc1cc(C(=O)OC(COCCC(C)C)CN2CCOCC2)cc(OC)c1OC (stereo not given)	–	inactive	–
CCOC(=O)[C@H](CCc1ccccc1)N[C@@H](C)C(=O)N(CC(=O)O)C1Cc2ccccc2C1	-12.3%	–	–
OCCc1ccccc1	-8.71%	–	–

Structure (SMILES)	max response	outcome	Potency
CC(=O)Nc1ccc(S(=O)(=O)Nc2cc(C)on2)cc1	-4.05%	–	–
CC(C)(C)C(O)/C=C/c1ccc2c(c1)OCO2 (stereo not given)	-0.272%	–	–
CC(=O)Nc1c(I)c(NC(C)=O)c(I)c(C(=O)O)c1I	-3.56%	–	–
Brc1ccccc1-c1ccccc1	-3.53%	–	–
Nc1ncnc2n[nH]c(Nc3ccc(F)cc3)c12	–	inactive	–
CC(=O)N(CC(O)CO)c1c(I)c(C(=O)NCCO)c(I)c(C(=O)NCC(O)CO)c1I (stereo not given)	-13%	–	–
CCN1CCN(C(=O)N[C@@H](C(=O)N[C@@H]2C(=O)N3[C@@H]2SC(C)(C)[C@H]3C(=O)O)c2ccccc2)C(=O)C1=O	-9.16%	–	–
OCc1cccnc1	3.27%	–	–
O=C(Oc1ccccc1)c1ccccc1O	-0.601%	–	–
CCCCNc1ccc(C(=O)OCCN(CC)CC)cc1	-0.138%	–	–
CO[C@]1(NC(=O)CSC(F)F)C(=O)N2C(C(=O)O)=C(CSc3nnnn3CCO)CO[C@H]21	–	inactive	–
CO[C@@H]1[C@@H](OC)[C@H](C)[C@@](O)(CC(=O)O)O[C@H]1[C@H](C)[C@H]1O[C@@]2(CC[C@@](C)([C@H]3CC[C@@](C)([C@@H]4O[C@@H]([C@H]5O[C@](C)(O)[C@H](C)C[C@@H]5C)C[C@@H]4OC4C[C@H](OC)[C@@H](OC)[C@H](C)O4)O3)O2)C[C@H](O)[C@H]1C (stereo not given in full)	–	–	16.4 µM (active)
OC(CCCN1CCCCC1)(c1ccccc1)c1ccccc1	-5.63%	–	–
CCCCC/C=C\C/C=C\CCCCCCCC(=O)NC(C)c1ccccc1 (stereo not given)	-8.18%	–	–
O=C(O)/C=C(\CC(=O)O)C(=O)O	-12.2%	–	–
CC(C)C[C@H](NC(=O)CNC(=O)[C@H](Cc1ccc(O)cc1)NC(=O)[C@H](CO)NC(=O)[C@H](Cc1c[nH]c2ccccc12)NC(=O)[C@H](Cc1cnc[nH]1)NC(=O)[C@@H]1CCC(=O)N1)C(=O)N[C@@H](CCCN=C(N)N)C(=O)N1CCC[C@H]1C(=O)NCC(N)=O (stereo in doubt)	-12.3%	–	–
CCCCCC1Nc2cc(C(F)(F)F)c(S(N)(=O)=O)cc2S(=O)(=O)N1 (stereo not given)	-12.8%	–	–
CC(C)(c1ccc(O)cc1)c1ccc(O)cc1	-17.4%	–	–
CCc1cc(S(=O)(=O)O)c2cc(C(C)C)cccc1-2	7.96%	–	–
CCCN(CCC)C(=O)C(CCC(=O)OCCCN1CCN(CCOC(=O)Cc2c(C)n(C(=O)c3ccc(Cl)cc3)c3ccc(OC)cc23)CC1)NC(=O)c1ccccc1 (stereo not given)	-0.886%	–	–
